Here are results for 31 compounds from PubChem BioAssay (NCATS).

Where “and” joins values, the source holds several entries; their conditions need not be identical. Equal values may be shown once. Where a SMILES comes first, the peptide text is derived from it.

The first experiment can be described thus: qHTS drug screen for cell cycle checkpoint inhibitors in PARPi-resistant BRCA-mutant ovarian cancer cell lines. (AID 1963452). The following applies: PEO1/OlaR viability, CellTiter-Glo luminescence, 96 h; measured here: PEO1 parental Z-AUC; stronger effect = lower value. In short, it runs like this:
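PEO1, PEO4 and PEO1/OlaR ovarian cancer cells, 600 per well, exposed 96 h at 37C to a dilution series. Viability read by CellTiter-Glo luminescence, normalized to DMSO and empty wells; activity summarized as Z-AUC.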
`COc1ccc([C@@H](O)[C@@H](C)Oc2ccc([C@H]3O[C@H](c4ccc(O[C@H](C)[C@H](O)c5ccc(OC)c(OC)c5)c(OC)c4)[C@H](C)[C@H]3C)cc2OC)cc1OC`: the Z-AUC is -3.67.

Consider `CN1CCN(C(=O)[C@H]2[C@@H](C(=O)O)[C@H]3CC[C@@H]2O3)CC1`, for which the Z-AUC came to 0.568.

`CN1C(=O)[C@@H](NC(=O)c2cc(Cc3ccccc3)on2)COc2ccccc21`: the Z-AUC is 0.721.

Consider `CN(C)CCOc1ccc(-c2nc(-c3ccc4c(c3)CC/C4=N\O)c(-c3ccncc3)[nH]2)cc1`, for which the Z-AUC was -1.12.

As for `CC(=O)N[C@H]1[C@H](O[C@@H]2c3ccc(c(Cl)c3)Oc3cc4cc(c3O[C@@H]3O[C@H](CO)[C@@H](O)[C@H](O)[C@H]3NC(=O)CCCCCCCC(C)C)Oc3ccc(cc3Cl)C[C@H]3NC(=O)[C@H](N)c5ccc(O)c(c5)Oc5cc(O)cc(c5)[C@H](NC3=O)C(=O)N[C@H]4C(=O)N[C@H]3C(=O)N[C@@H]2C(=O)N[C@@H](C(=O)O)c2cc(O)cc(O[C@H]4O[C@H](CO)[C@@H](O)[C@H](O)[C@@H]4O)c2-c2cc3ccc2O)O[C@H](CO)[C@@H](O)[C@@H]1O`, the Z-AUC is 0.652.

In the case of `Cc1cc(C)cc(Oc2ccc(CNC(=O)[C@H](C)N)cc2C)c1`, the Z-AUC amounted to 1.04.

For the compound `CCn1c(=O)c2c(nc(/C=C/c3ccc(OC)c(OC)c3)n2C)n(CC)c1=O`, the Z-AUC was 0.401.

Turning to `N=C(N)c1ccc2nc(-c3cc(CC(=O)N[C@@H](CC(=O)O)C(=O)O)cc(-c4cc(S(N)(=O)=O)ccc4O)c3O)[nH]c2c1`, the Z-AUC was -0.562.

`O=C(/C=C/N1C[C@H]2C[C@@H]1CN2c1ccccn1)c1ccccc1O`: the Z-AUC amounted to 0.925.

Regarding `O=C(Nc1ccccc1)Nc1ccc(-c2ccc(C(=O)[C@@H]3CCC[C@H]3C(=O)O)cc2)cc1`, the Z-AUC turned out to be 0.577.

Consider `Cc1ncsc1-c1ccc([C@H](C)NC(=O)[C@@H]2C[C@@H](O)CN2C(=O)[C@@H](NC(=O)COCCCOCCNC(=O)C[C@@H]2N=C(c3ccc(Cl)cc3)c3c(sc(C)c3C)-n3c(C)nnc32)C(C)(C)C)cc1`, for which the Z-AUC was -2.46.

On to `O=C(O)C[C@H]1CCc2c1[nH]c1ccc(OCc3ccc(C4CCCC4)c(C(F)(F)F)c3)cc21`, for which the Z-AUC came out at 0.981.

In the case of `C=C1C[C@H]2C=Nc3cc(OCCCOc4cc5c(cc4OC)C(=O)N4CC(=C)C[C@H]4C=N5)c(OC)cc3C(=O)N2C1`, the Z-AUC was found to be 0.729.

Regarding `COc1cc(N2CCN(C)CC2)ccc1Nc1ncc2c(n1)N(C)c1ccccc1C(=O)N2C`, the Z-AUC came out at 0.0513.

For the compound `CC(C)(O)CNc1ncc(-c2ccnc(Nc3ccncc3)n2)c(CC2CC2)n1`, the Z-AUC was -0.212.

As to `O=c1[nH]nc2c3c(cccc13)NC(CN1Cc3ccccc3C1)=N2`, the Z-AUC was -0.113.

With `CCNCCS(=O)(=O)NC[C@@]1(c2ccccc2)SC(NC(=O)C(C)(C)C)=NN1C(=O)C(C)(C)C`, the Z-AUC is -2.33.

As for `Cc1cnc(NC(=O)c2cc(Oc3cnc(C(=O)N(C)C)nc3)c3cc(C)oc3c2)cn1`, the Z-AUC was -0.452.

On to `N[C@@H](CCC(=O)O)C(=O)N[C@@H](Cc1c[nH]c2ccccc12)C(=O)O` (H-Glu-Trp-OH), for which the Z-AUC amounted to 0.582.

For the compound `C=C1/C(=C\C=C2/CCC[C@]3(C)[C@@H]([C@H](C)CCCC(C)(C)O)CC[C@@H]23)C[C@@H](O)C[C@@H]1O`, the Z-AUC is 0.475 and 0.837.

With `CCn1c(=O)c(-c2ccc(-c3cncc(C)n3)cc2Cl)cc2cnc(NCCC3CCN(C)CC3)nc21`, the Z-AUC stood at 0.823.

In the case of `Cc1c(C(=O)Nc2ccc(Oc3ccnc4[nH]cc(-c5ccccc5)c34)c(F)c2)c(=O)n(-c2ccc(F)cc2)n1C`, the Z-AUC was determined as 0.825.

Regarding `CN1C[C@@H]2c3ccccc3Oc3ccc(Cl)cc3[C@H]2C1`, the Z-AUC amounted to 1.52.

For `Cc1ccc(NC(=O)[C@H]2CCCN(C(=O)c3c(C)cccc3F)[C@H]2c2ccc(NC3CCCC3)cc2)cc1C(F)(F)F`, the Z-AUC was 0.0404.

For `CCCc1cc(C(=O)N[C@H](Cc2ccc(-c3cccc(OC(F)(F)F)c3)nc2)C(=O)N[C@@H]2CCNC2)sc1C`, the Z-AUC is -0.801.

Consider `CCS(=O)(=O)Nc1ccc(Oc2ccc(F)cc2F)c(-c2cn(C)c(=O)c3[nH]ccc23)c1`, for which the Z-AUC was -1.41.

For `NC(=O)c1cnc2[nH]ccc2c1NC1C2CC3C[C@H]1CC(O)(C3)C2` (some centres not stated), the Z-AUC came to 0.594.

Consider `CCOc1cc(/C=C2/C(=O)N(c3ccccc3)N=C2C)cc(Cl)c1OCC(=O)OC`, for which the Z-AUC came to 1.44.

With `CCC1CCCCN1C(=O)n1ncc(C(O)(c2ccccc2)c2ccccc2)n1` (configuration not stated), the Z-AUC turned out to be 0.47.

`NS(=O)(=O)c1ccc(S(=O)(=O)Nc2cccc3c(Cl)c[nH]c23)cc1`: the Z-AUC is -0.0531.

On to `O=C(C[C@@H]1C/C=C\CCC(=O)O[C@H](c2ccccc2)CNC1=O)NCc1ccc(Cl)cc1`, for which the Z-AUC stood at 0.123.

Staying with this experiment, now noted: PEO1/OlaR viability, CellTiter-Glo luminescence, 96 h; measured here: PEO4 Z-AUC; stronger effect = lower value.
In the case of `COc1ccc([C@@H](O)[C@@H](C)Oc2ccc([C@H]3O[C@H](c4ccc(O[C@H](C)[C@H](O)c5ccc(OC)c(OC)c5)c(OC)c4)[C@H](C)[C@H]3C)cc2OC)cc1OC`, the Z-AUC was -2.38.

Consider `CN1CCN(C(=O)[C@H]2[C@@H](C(=O)O)[C@H]3CC[C@@H]2O3)CC1`, for which the Z-AUC worked out at 0.663.

Consider `CN1C(=O)[C@@H](NC(=O)c2cc(Cc3ccccc3)on2)COc2ccccc21`, for which the Z-AUC stood at 1.08.

Regarding `CN(C)CCOc1ccc(-c2nc(-c3ccc4c(c3)CC/C4=N\O)c(-c3ccncc3)[nH]2)cc1`, the Z-AUC was -1.55.

In the case of `CC(=O)N[C@H]1[C@H](O[C@@H]2c3ccc(c(Cl)c3)Oc3cc4cc(c3O[C@@H]3O[C@H](CO)[C@@H](O)[C@H](O)[C@H]3NC(=O)CCCCCCCC(C)C)Oc3ccc(cc3Cl)C[C@H]3NC(=O)[C@H](N)c5ccc(O)c(c5)Oc5cc(O)cc(c5)[C@H](NC3=O)C(=O)N[C@H]4C(=O)N[C@H]3C(=O)N[C@@H]2C(=O)N[C@@H](C(=O)O)c2cc(O)cc(O[C@H]4O[C@H](CO)[C@@H](O)[C@H](O)[C@@H]4O)c2-c2cc3ccc2O)O[C@H](CO)[C@@H](O)[C@@H]1O`, the Z-AUC is 1.05.

Take `Cc1cc(C)cc(Oc2ccc(CNC(=O)[C@H](C)N)cc2C)c1`: the Z-AUC is 1.3.

For `CCn1c(=O)c2c(nc(/C=C/c3ccc(OC)c(OC)c3)n2C)n(CC)c1=O`, the Z-AUC was 0.882.

On to `N=C(N)c1ccc2nc(-c3cc(CC(=O)N[C@@H](CC(=O)O)C(=O)O)cc(-c4cc(S(N)(=O)=O)ccc4O)c3O)[nH]c2c1`, for which the Z-AUC was -0.379.

For the compound `O=C(/C=C/N1C[C@H]2C[C@@H]1CN2c1ccccn1)c1ccccc1O`, the Z-AUC came to 0.836.

For the compound `O=C(Nc1ccccc1)Nc1ccc(-c2ccc(C(=O)[C@@H]3CCC[C@H]3C(=O)O)cc2)cc1`, the Z-AUC amounted to 0.797.

On to `Cc1ncsc1-c1ccc([C@H](C)NC(=O)[C@@H]2C[C@@H](O)CN2C(=O)[C@@H](NC(=O)COCCCOCCNC(=O)C[C@@H]2N=C(c3ccc(Cl)cc3)c3c(sc(C)c3C)-n3c(C)nnc32)C(C)(C)C)cc1`, for which the Z-AUC is -2.23.

For the compound `O=C(O)C[C@H]1CCc2c1[nH]c1ccc(OCc3ccc(C4CCCC4)c(C(F)(F)F)c3)cc21`, the Z-AUC was 0.948.

As to `C=C1C[C@H]2C=Nc3cc(OCCCOc4cc5c(cc4OC)C(=O)N4CC(=C)C[C@H]4C=N5)c(OC)cc3C(=O)N2C1`, the Z-AUC was 0.852.

Take `COc1cc(N2CCN(C)CC2)ccc1Nc1ncc2c(n1)N(C)c1ccccc1C(=O)N2C`: the Z-AUC was -0.152.

Take `CC(C)(O)CNc1ncc(-c2ccnc(Nc3ccncc3)n2)c(CC2CC2)n1`: the Z-AUC was found to be 0.228.

`O=c1[nH]nc2c3c(cccc13)NC(CN1Cc3ccccc3C1)=N2`: the Z-AUC was -0.251.

Consider `CCNCCS(=O)(=O)NC[C@@]1(c2ccccc2)SC(NC(=O)C(C)(C)C)=NN1C(=O)C(C)(C)C`, for which the Z-AUC was -2.54.

As for `Cc1cnc(NC(=O)c2cc(Oc3cnc(C(=O)N(C)C)nc3)c3cc(C)oc3c2)cn1`, the Z-AUC stood at 0.0814.

As to `N[C@@H](CCC(=O)O)C(=O)N[C@@H](Cc1c[nH]c2ccccc12)C(=O)O` (H-Glu-Trp-OH), the Z-AUC worked out at 0.474.

Regarding `C=C1/C(=C\C=C2/CCC[C@]3(C)[C@@H]([C@H](C)CCCC(C)(C)O)CC[C@@H]23)C[C@@H](O)C[C@@H]1O`, the Z-AUC is 0.77 and 1.19.

Turning to `CCn1c(=O)c(-c2ccc(-c3cncc(C)n3)cc2Cl)cc2cnc(NCCC3CCN(C)CC3)nc21`, the Z-AUC is 1.06.

For `Cc1c(C(=O)Nc2ccc(Oc3ccnc4[nH]cc(-c5ccccc5)c34)c(F)c2)c(=O)n(-c2ccc(F)cc2)n1C`, the Z-AUC is 0.513.

Turning to `CN1C[C@@H]2c3ccccc3Oc3ccc(Cl)cc3[C@H]2C1`, the Z-AUC was 1.41.

Regarding `Cc1ccc(NC(=O)[C@H]2CCCN(C(=O)c3c(C)cccc3F)[C@H]2c2ccc(NC3CCCC3)cc2)cc1C(F)(F)F`, the Z-AUC is -0.339.

As for `CCCc1cc(C(=O)N[C@H](Cc2ccc(-c3cccc(OC(F)(F)F)c3)nc2)C(=O)N[C@@H]2CCNC2)sc1C`, the Z-AUC is -0.851.

Take `CCS(=O)(=O)Nc1ccc(Oc2ccc(F)cc2F)c(-c2cn(C)c(=O)c3[nH]ccc23)c1`: the Z-AUC is -1.58.

For the compound `NC(=O)c1cnc2[nH]ccc2c1NC1C2CC3C[C@H]1CC(O)(C3)C2` (some centres not stated), the Z-AUC stood at 0.746.

Take `CCOc1cc(/C=C2/C(=O)N(c3ccccc3)N=C2C)cc(Cl)c1OCC(=O)OC`: the Z-AUC stood at 0.891.

On to `CCC1CCCCN1C(=O)n1ncc(C(O)(c2ccccc2)c2ccccc2)n1` (configuration not stated), for which the Z-AUC is 0.409.

Regarding `NS(=O)(=O)c1ccc(S(=O)(=O)Nc2cccc3c(Cl)c[nH]c23)cc1`, the Z-AUC was -0.727.

As for `O=C(C[C@@H]1C/C=C\CCC(=O)O[C@H](c2ccccc2)CNC1=O)NCc1ccc(Cl)cc1`, the Z-AUC is -0.716.
